From PubChem BioAssay (NCI)
About 83,000 compounds went through this panel and 20% of them were active in at least one assay; those are over-represented in the sample as a whole.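 Results are percent growth after 48 hours of single-concentration exposure. 100 means growth as in untreated cells, lower positive values show inhibition; negative values down to -100 show cell death.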 Values without a mark were called inactive. Calls of active or inactive are those of the source. Rule for the calls: active = growth percent below 10; inactive = the rest.

How the values were obtained:
Assay in all cases: NCI-60 one-dose screen, 48 h (100 = growth as untreated, 0 = no growth, -100 = all killed)
Details in all cases: 10 µM unless noted
SK-MEL-2 melanoma = tested on: SK-MEL-2 melanoma
EKVX NSCLC = tested on: EKVX NSCLC
SN12C renal = tested on: SN12C renal
UO-31 renal = tested on: UO-31 renal
TK-10 renal = tested on: TK-10 renal
ACHN renal = tested on: ACHN renal
CAKI-1 renal = tested on: CAKI-1 renal
A498 renal = tested on: A498 renal
CCRF-CEM leukemia = tested on: CCRF-CEM leukemia
MOLT-4 leukemia = tested on: MOLT-4 leukemia
RPMI-8226 leukemia = tested on: RPMI-8226 leukemia
OVCAR-8 ovarian = tested on: OVCAR-8 ovarian
OVCAR-5 ovarian = tested on: OVCAR-5 ovarian
SK-OV-3 ovarian = tested on: SK-OV-3 ovarian
IGROV1 ovarian = tested on: IGROV1 ovarian
OVCAR-3 ovarian = tested on: OVCAR-3 ovarian
HS 578T breast = tested on: HS 578T breast
NCI/ADR-RES ovarian = tested on: NCI/ADR-RES ovarian
OVCAR-4 ovarian = tested on: OVCAR-4 ovarian

SMILES | growth (SK-MEL-2 melanoma) | growth (EKVX NSCLC) | growth (SN12C renal) | growth (UO-31 renal) | growth (TK-10 renal) | growth (ACHN renal) | growth (CAKI-1 renal) | growth (A498 renal) | growth (CCRF-CEM leukemia) | growth (MOLT-4 leukemia) | growth (RPMI-8226 leukemia) | growth (OVCAR-8 ovarian) | growth (OVCAR-5 ovarian) | growth (SK-OV-3 ovarian) | growth (IGROV1 ovarian) | growth (OVCAR-3 ovarian) | growth (HS 578T breast) | growth (NCI/ADR-RES ovarian) | growth (OVCAR-4 ovarian)
COc1ccc2c(c1)/C(=C/c1sc(=S)n(Cc3ccco3)c1O)C=N2 | 27% | 60.2% | 32.7% | 58.6% | 77.6% | 40.6% | 39.3% | -9.18% (active) | 18.3% | 29.2% | 18.5% | 40.7% | 76.8% | 68.6% | 47.8% | 22.9% | 20.4% | 13.3% | –
O=C(CCOCCNC(=O)COc1ccc2c(c1)OCC(c1ccc(F)cc1)C2=O)NCCCC(O)(P(=O)(O)O)P(=O)(O)O (stereo unspecified) | 104% | 94.5% | 103% | 95.3% | 114% | 102% | 94.7% | 89% | 96.7% | 99.3% | 108% | – | 103% | 108% | 118% | 104% | 105% | 107% | 99.2%
CCN(CC)Cc1cc(Nc2c3ccc(Cl)cc3nc3ccc(OC)cc23)ccc1O | 101% | 76.2% | 56.6% | 34.2% | 96.6% | 59.7% | 69.8% | 77.2% | 60.4% | 22.6% | 21.7% | 37.5% | 51.2% | 54.7% | 29.6% | 56.6% | 72.7% | 42.3% | –
Cn1cc(-c2ccc3cc(-c4ccc(CC(=O)Nc5cc(C(C)(C)C)nn5C)cc4)cnc3c2)cn1 | -38.4% (active) | 23.5% | 5.18% (active) | 1.27% (active) | 15.8% | 3.05% (active) | 0.564% (active) | -18.5% (active) | 23% | 13.2% | – | 3.03% (active) | 43.8% | -5.28% (active) | -1.22% (active) | 14.2% | -1.77% (active) | -2.56% (active) | 3.73% (active)
COc1c(B(O)O)cc(C)cc1-c1nc2ccc3[nH]ncc3c2c2c1CCCC2 | 102% | 54.2% | 52% | 23.5% | 19.7% | 57% | -31.8% (active) | 49.2% | 35.1% | 19.7% | 35.6% | – | 89.3% | 63.5% | 60.8% | 102% | 18.2% | 55.7% | 102%
CN1CCN(c2ccc(-c3cc4c(Nc5ccc(F)c(Cl)c5)ncnn4c3)cc2)CC1 | 103% | 83.5% | 70.1% | 82.7% | 73.6% | 44% | 66.8% | 61.9% | 28.9% | 34.2% | – | 70.4% | 95.2% | 92.7% | 49.5% | 77% | 75.2% | 72.5% | 71.2%
BrCCCc1n(Cc2ccc3ccccc3c2)c2ccccc2[n+]1Cc1ccc2ccccc2c1 | -50.8% (active) | -10.7% (active) | -92.8% (active) | 52.8% | -85.7% (active) | 5.29% (active) | -90.7% (active) | -32.5% (active) | -41.6% (active) | -35.9% (active) | – | -69.2% (active) | -4.99% (active) | -38.2% (active) | -71.9% (active) | -71.5% (active) | -48.2% (active) | 58.3% | -24.7% (active)
CCCCNc1nc(NN2C(=O)c3cccc4cccc(c34)C2=O)nc(-n2cnc3ccccc32)n1 | 99% | 71.8% | 90.5% | 44.1% | 100% | 81.3% | 75.6% | 35.9% | 96.3% | 77.4% | – | 93.3% | 83.8% | 99.3% | 80.4% | 86.3% | 81.9% | 91.5% | 67.7%
c1ccc2c(-c3nc(-c4c[nH]c5ccncc45)cs3)c[nH]c2c1 | 97.8% | 35% | 68.9% | 44.4% | 56.4% | 23.5% | 17.1% | 85.5% | 2.54% (active) | 30% | 10.9% | – | 70.8% | 73.3% | 54.2% | 72.3% | 72.3% | 72.7% | 59.5%
CC(=O)CC(c1cccs1)c1c(-c2ccccc2)[nH]c2ccccc12 (stereo unspecified) | 94.6% | 72.6% | 93% | 71.5% | 134% | 89.9% | 39.4% | 84% | 92.6% | 86.9% | 78% | – | 99.8% | 90.1% | 83.3% | 86.4% | 82.1% | 69% | 82.6%
O=c1[nH][n+](-c2ccc(Br)cc2)no1 | 55.8% | 60.8% | 66.7% | 22.7% | 63.8% | 37.8% | 18.5% | 93.8% | 55.1% | 41.5% | 56.6% | 55.7% | 74.7% | 82.3% | 62.1% | 58.8% | 97.7% | 73.9% | –
O=[N+]([O-])c1ccc(Cl)c(-c2cc(CCCCO)on2)c1 | 118% | 103% | 94.5% | 86% | 119% | 101% | 87.2% | 87.1% | 108% | 109% | 105% | – | 101% | 113% | 105% | 111% | 99.7% | 101% | 97.4%
CCCCCCN(CCCCCC)c1ccc(/C=C2/SC(=O)NC2=O)c(C)c1 | 83% | 79.1% | 80.7% | 64.1% | 108% | 93.4% | 84.1% | 82.9% | 73% | 75.1% | – | 80.6% | 109% | 96.5% | 83.6% | 86.7% | 86.8% | 86.7% | 69.6%
NC(=O)Nc1ccc2ncnc(Nc3ccc(Cl)cc3)c2c1 | 127% | 22.4% | 81.9% | 58% | 26.5% | 47.4% | 40.1% | 43.4% | 96% | 71.2% | – | 89.5% | 83.6% | 30.2% | 61% | 74.2% | 87.8% | 88.7% | 91.9%
COc1ccc(/C=C/c2c(C(=O)/C=C/c3ccc(C(F)(F)F)cc3)c(C)nc3ccccc23)cc1 | -12.1% (active) | -18.7% (active) | -42.9% (active) | -87.7% (active) | -14% (active) | -94.3% (active) | -38% (active) | -66.3% (active) | 7.64% (active) | 6.21% (active) | -25.7% (active) | – | -33.6% (active) | 27.3% | -57.2% (active) | -71% (active) | 1.9% (active) | 2.01% (active) | -6.41% (active)
CCc1ccc2nc(NC(=O)Cc3csc(NC(=O)c4ccco4)n3)sc2c1 | 67.9% | 81.7% | 79.4% | 60.5% | 82% | 57.2% | 60.1% | 83.9% | 87.2% | 39.9% | – | 43.3% | 83.1% | 65.1% | -9.65% (active) | 64.1% | 31.4% | 77.5% | 43.1%
O=C(CS(=O)c1oc(-c2cccs2)nc1S(=O)(=O)c1ccc(Br)cc1)c1ccccc1 (stereo unspecified) | 89.3% | 111% | 96.2% | 80.3% | 104% | 94.1% | 90.9% | 49.1% | 94.1% | 94.2% | 91.8% | 91.4% | 89.2% | 89.8% | 101% | 103% | 79.5% | 93.8% | –
